In PubChem BioAssay AID594 (National Center for Advancing Translational Sciences (NCATS), 2007):
Among all 59,000 compounds or so, about 30 (0.05%) were called active. Rule as the data show it: active = max dye-equivalent concentration above about 11 nM; inconclusive = between about 1.1 nM and that limit; inactive = weaker than that. The full list was thinned out, with actives kept by preference.

test: qHTS Assay for Spectroscopic Profiling in Rhodamine Spectral Region; settings: Rhodamine-region fluorescence, 547/598 nm, Tris buffer; hits give high values
From the text: NIH Molecular Libraries Screening Centers Network [MLSCN] NIH Chemical Genomics Center [NCGC] […] Occasionally, the artifactual effect may originate from the compound#s own spectral or other biophysical properties which generally tend to track its assay concentration. Pre-screening/profiling the library with respect to the compounds# spectral properties should help one exclude false positives early on. While the most informative fluorescent profiling data set is obtained by performing a full excitation and emission scan of each well by using a monochromator-based plate reader, such an approach is practical only on a very limited scale as scanning each well requires long time. An alternative approach, applied here, is to perform plate reader scans using selected excitation and emission wavelength pairs to generate a multidimensional relational database that correlates compound concentration and the respective relative fluorescence intensity at a given wavelength set. A standard curve of rhodamine present on each plate as six-point concentration series, was used to compute a normalized fluorescence response, termed dye-equivalent concentration, for each compound at each concentration.
NCGC Assay Protocol Summary: Buffer: 100 mM Tris buffer, pH 8.0 Dye standard plate: The wells in columns 1 through 4 of a Kalypsys polypropylene 1536-well compound plate were filled with standard solutions of fluorophore corresponding to the spectral region of interest. Solutions of rhodamine were placed in the following wells: E1, F1: 3 mM, E2, F2: 300 uM, E3, F3: 30 uM, E4, F4: zero (DMSO), G1, H1: 3 uM, G2, H2: […], G3, H3: 300 nM, G4, H4: zero (DMSO). Assay Steps: Six uL of buffer were dispensed to 1536-well Greiner black plates. Compounds and dye standards (23 nL) were transferred via Kalypsys PinTool. The plates were incubated for 15 min at room temperature, and then read on ViewLux (Perkin-Elmer) High-throughput CCD imager using 547 nm and 598 nm excitation and emission filter set. Keywords: NIH Roadmap, MLSCN, MLI, MLSMR, qHTS, NCGC, Rhodamine , Fluorescent Profiling.

Max dye-equivalent concentration, active:
O=C(O)c1c(Br)c(Br)c(Br)c(Br)c1C1c2ccc(O)cc2Oc2cc(O)ccc21 11 nM

Max dye-equivalent concentration, inactive:
O=C(Nc1ccc(NC(=O)c2cccs2)cn1)c1ccco1
c1ccc2c(CNn3cnnc3)cccc2c1
CC1CCCN(C(=O)Cn2c(=O)oc3ccccc32)C1 (stereo unspecified)
CCOCCN(C=O)c1cccc(OC)c1
C/C(=C(\C#N)C(=O)NCCCN1CCOCC1)N(C)C
CCn1c(=O)cc(OCC(=O)NCCCN2CCN(c3cccc(Cl)c3)CC2)c2ccccc21
CCC(c1nnnn1Cc1ccccc1)N(Cc1cc2cc(OC)ccc2[nH]c1=O)CC1CCCO1 (stereo unspecified)
COc1ccc(-c2cc3ccc(OCc4nn[nH]n4)cc3oc2=O)cc1
O=C(Nc1cccnc1)c1noc2c1CCCCC2
CC(=O)O[C@]1(C(C)=O)CC[C@@H]2[C@@H]3C=C(C)C4=CC(=O)CC[C@@]4(C)[C@H]3CC[C@]21C
COCCn1c(=O)c(C)nc2cnc(N(C)C)nc21
Nc1nnnn1/N=C/c1cccs1
O=C(COC(=O)c1ccc2c(c1)OCCO2)NCc1ccccc1
O=C(Nc1nc2cc3c(cc2s1)OCCO3)c1cccc(S(=O)(=O)N2CCOCC2)c1
Cc1ccc(/C(=C/CN2CCCC2)c2ccccn2)cc1
Cn1c(=O)c2c(ncn2CC(=O)N2CCN(c3ccccc3)CC2)n(C)c1=O
CC1(C)Cc2c(C#N)c(SCc3nc4ccccc4[nH]3)nc(N3CCOCC3)c2CO1
Cc1ccc(CC2CC(=O)N(c3ccc4c(c3)OCCO4)C2=O)cc1 (stereo unspecified)
COc1ccc2oc(=O)c(C(=O)N3CCN(c4ccccc4F)CC3)cc2c1
O=C(Nc1c(-c2ccccc2)nc2c(Br)cc(Br)cn12)c1ccco1
CCOC(=O)C1CCCN(Cc2nc(N)nc(Nc3ccc(C)cc3)n2)C1 (stereo unspecified)
O=C(O)[C@@H]1CCCN1c1ncnc2sc3c(c12)CCC3
Oc1ccc(Cn2cc[nH]c2=S)cc1
COc1ccc(S(=O)(=O)N2CCCC(C(=O)Nc3ccc(NC(=O)c4ccccn4)cc3)C2)cc1 (stereo unspecified)
CCCn1c(SCC(=O)Nc2cccc(C(=O)OCC)c2)nnc1-c1ccoc1C
CCO/C([O-])=N/c1c[n+](N2CCOCC2)no1
CCOC(=O)N1CCN(S(=O)(=O)c2cc(Br)cc3c2N(C(=O)C2CC2)CC3)CC1
Cn1c(=O)c2c(nc(N3CCCCCC3)n2CC(O)COc2ccc(Cl)cc2)n(C)c1=O (stereo unspecified)
NC(=O)CSc1oc(-c2cccs2)nc1S(=O)(=O)c1ccccc1
Cn1c(SCC(=O)Nc2cccc(O)c2)nnc1-c1ccc(S(=O)(=O)N2CCOCC2)cc1
C[C@]1(O)CC[C@H]2[C@H]3CC=C4N5CCN=C5CC[C@@]4(C)[C@H]3CC[C@@]21C
COc1ccc(N=Cc2c(O)[nH]c3ccccc23)cc1OC
COc1ccc(CC(=O)n2nc(-c3cccnc3)nc2N)cc1
Cc1ccc2nc(NCCCNC(=O)c3cnccn3)c(C#N)cc2c1
Cc1nc2nc(CSc3nc4ccccc4s3)cc(=O)n2[nH]1
CC(C)OC(=O)C(C#N)c1nc2ccccc2nc1N1CCN(Cc2ccccc2)CC1 (stereo unspecified)
CCc1ccccc1NC(=O)CSc1nnc([C@@H](NC(=O)OC(C)(C)C)C(C)CC)o1 (stereo partly specified)
CCc1ccccc1NC(=O)CSc1nnc([C@@H](NC(=O)OC(C)(C)C)C(C)C)o1
COc1ccccc1C(=O)N1CCNC(=O)C1CC(=O)Nc1ccc(Cl)cc1 (stereo unspecified)
CC(=O)OCc1cc2cc(C)ccc2[nH]c1=O
CCOc1ccc(CN(Cc2ccco2)C(c2cccs2)c2nnnn2C(C)(C)C)cc1 (stereo unspecified)
CCCCSc1nnc(-c2ccc(NC(=O)CC)cc2)n1C
O=S(=O)(c1ccc(Sc2nnc3ccccn23)nc1)N1CCOCC1
CCOc1ccc2c(c1)cc(CN(C(=O)CC)C1CCCCC1)c1nnnn12
CCn1c(-c2cc(OC)ccc2OC)csc1=Nc1c(C)n(C)n(-c2ccccc2)c1=O
CCOC(=O)c1cc2cc(C)ccc2[nH]1
O=C(CCCC(=O)N(CC(=O)NC1CCCC1)Cc1ccccc1Cl)Nc1ccccn1
Cn1c(=O)cc(OCCCC(=O)N2CCN(Cc3ccc4c(c3)OCO4)CC2)c2ccccc21
CN(C)CCCNc1c2c(c(C#N)c3nc4ccccc4n13)CCC2
CC(=O)Nc1ccc(S(=O)(=O)N2CCN(CCCOc3cc(C)ccc3C)CC2)cc1
CCOC(=O)Cc1c(C)nc2c(C#N)c(C)nn2c1C
CC1C=CCC2C(=O)N(c3cccc(C(=O)N4CCCCCC4)c3)C(=O)C12 (stereo unspecified)
O=C(OCC(O)C(O)COC(=O)c1ccccc1)c1ccccc1 (stereo unspecified)
O=C(c1cc(C(F)(F)F)cc(C(F)(F)F)c1)N1CCC[C@@]2(CCN(c3ccccn3)C2)C1
CCCCCOC(=O)NCCOC(=O)Nc1ccc(C(=O)OCC)cc1
CCOP1(=O)C=C(C(C)(C)C)OC1c1ccc(F)cc1 (stereo unspecified)
CCC(=O)Nc1sc(C(=O)N2CCCCC2)c(C)c1C#N
COCCNC(=O)CSc1nc2c(n1-c1ccccc1)CCCC2
COc1ccc(CC(=O)Nc2nc3n(n2)C(c2ccccc2)CC(=O)N3)cc1OC (stereo unspecified)
O=C(O)[C@@H](O)Cc1ccccn1
O=C(CN1CCN(c2ccccn2)CC1)NCc1cccs1
CN(c1ccc(C(=O)N2CCc3ccccc3C2)cc1)S(C)(=O)=O
O=C(O)c1cscn1
C=C(Br)CN1CCN(CC(=C)Br)CC1
O=C(C1CCC(C(=O)N2CCCC2)CC1)N1CCCC1 (stereo unspecified)
COC(=O)NC1(C(F)(F)F)NC(=O)N(C2CCCCC2)C1=O (stereo unspecified)
O=C(NCc1ccco1)c1sc2cccc(F)c2c1Cl
CC(C)NC(=O)N1CC[C@@]2(CCCN(C(=O)c3cccc(F)c3)C2)C1
O=C(CN(CC1CCCO1)C(=O)CNS(=O)(=O)c1ccccc1)NCc1ccccc1 (stereo unspecified)
CCN(CC)c1ccc2cc(C(=O)O)c(=O)oc2c1
CC1=NCCN1S(=O)(=O)c1ccc(Br)c(C)c1
CCN(CCCNC(=O)C1CCN(S(=O)(=O)c2cnc[nH]2)CC1)c1ccccc1
Cc1cccc(N2CCN(C(=O)C3CCN(S(=O)(=O)c4cnc[nH]4)CC3)CC2)c1C
O=C(Nc1ccccc1)Nc1ccccc1C(=O)NCc1ccco1
Cn1c(=S)c2[nH]c(SCCCc3ccccc3)nc2n(C)c1=O
COc1ccc(C)cc1NC(=O)CSc1nc(SC)ns1
Cc1ccc(C)c(S(=O)(=O)N2CC(=O)Nc3ccccc32)c1
CCC(C)(C)n1nnnc1C(c1cccs1)N1CCN(c2nc3ccccc3s2)CC1 (stereo unspecified)
CCOC(=O)COc1ccc(Cl)cc1C1NC(=O)NC(C)=C1C(C)=O (stereo unspecified)
CCOC(=O)c1c(C)c(C(=O)NCCc2ccc(S(N)(=O)=O)cc2)c(C)n1CC
Cc1[nH]c(N)nc(=S)c1CCCNc1ccccc1
COc1ccc2[nH]c3cc4c(=O)c5cc(OC)ccc5[nH]c4cc3c(=O)c2c1
C=CCc1cccc2cc(C(=O)N3CCN(C(=O)OCC)CC3)c(=O)oc12
OCc1n[nH]c(CO)n1
Cc1ccc(Cn2nnc3c(=O)n(CC(=O)N4CCCCC4)cnc32)cc1
O=C(O)CCC(=O)Nc1ccc(N2CCOCC2)cc1
COc1ccc2c(c1)CCc1c(C(=O)N3CCCC3)noc1-2
CC1CC(c2ccccc2)n2nc(NC(=O)c3cccs3)nc2N1 (stereo unspecified)
CC1Cc2ccccc2N1C(=O)CSc1nc2ccccc2o1 (stereo unspecified)
CCOC(=O)CN1CC23C=CC(O2)C(C(=O)Nc2ccc(F)cc2)C3C1=O (stereo unspecified)
COc1ccc(C(CNC(=O)c2cccnc2SC)N2CCOCC2)cc1 (stereo unspecified)
C[C@H](NC(=O)OC(C)(C)C)c1nnc(SCC(=O)Nc2ccc(Br)cc2)o1
Cc1ccc(-n2nc3c(c2NC(=O)c2ccc4c(c2)OCO4)CSC3)c(C)c1
OCCCNC(c1ccccc1)c1ccc(O)cc1 (stereo unspecified)
Cc1cc(=O)n2nc(N3CCCC3C(=O)NCCCN3CC(C)CC(C)C3)sc2n1 (stereo unspecified)
CC(C)C(=O)N1CCN(CCN=CC2=C(O)CC(c3ccco3)CC2=O)CC1 (stereo unspecified)
O=C(c1cnccn1)N1CCC2(CCCN(Cc3ccccc3)C2)CC1
COc1ccc(Cl)cc1S(=O)(=O)N1CCN(CC(=O)C(C)(C)C)CC1
COc1cc(Cl)c(C)cc1NC(=O)CSc1nnc(-c2cccnc2)n1Cc1ccco1
COc1ccc2c(c1)CCc1c(C(=O)N3CCc4ccccc4C3)noc1-2
CCC(C(=O)Nc1ncccn1)(C(F)(F)F)C(F)(F)F
CC1(C)CC(O)C(CCC(O)c2ccccc2)C(C)(C)N1 (stereo unspecified)
O=c1c(-c2ccc(F)cc2)nc2cnc(N3CCOCC3)nc2n1-c1ccccc1
CC(=O)c1ccc(-n2nnnc2SCC(=O)N2CCN(C(=O)c3ccco3)CC2)cc1
O=c1[nH]c(-c2cccs2)nc2ccccc12
Cc1ccc2nc(CC(=O)c3ccc4ccccc4c3)c(=O)[nH]c2c1
Cc1ccccc1N1CC(c2nc3ccccc3[nH]2)CC1=O (stereo unspecified)
CCC(=O)Nc1ccccc1N1CCN(S(C)(=O)=O)CC1
CCN(CC)CCNC(=O)C1c2ccccc2C(=O)N(C)C1c1cn(C)c2ccccc12 (stereo unspecified)
CC1CCCC(NC(=O)CN2CCN(Cc3ccc(Cl)cc3)C2=O)C1C (stereo unspecified)
